{"source": "PubChem BioAssay AID1159606", "about": "(Sanford-Burnham Center for Chemical Genomics, 2016)", "note": "The whole screen tested about 360,000 compounds, of which about 7,300 (2%) were called active. Rule as the data show it: active = inhibition above about 50%; inactive = the rest. For the sample, actives were picked, then their nearest neighbours and some compounds at random.", "data": [{"assay": "inhibitors of TWEAK-Fn14 signaling, primary screen, luciferase reporter cells, uHTS (AID 1159606)", "conditions": "TWEAK-stimulated Fn14 reporter cells, luciferase luminescence, 8 h; at 10 µM; active compounds read high", "values": [{"molecule": "Cc1cc(OCCOc2cccc3cccnc23)c(C)cc1Cl", "inhibition": "-15.2% (inactive)"}, {"molecule": "N#Cc1c(-c2cccs2)nc(SCC(=O)c2ccc(Br)cc2)[nH]c1=O", "inhibition": "-12.4% (inactive)"}, {"molecule": "O=C1N/C(=C/c2cccn2-c2ccccc2)C(=O)N1c1cccc(Cl)c1", "inhibition": "62.3% (active)"}, {"molecule": "CCOC(=O)c1sc(NC(=O)c2sc(C)nc2C)nc1C", "inhibition": "-39.5% (inactive)"}, {"molecule": "Cc1nn(Cc2ccc(Cl)c(Cl)c2)c(C)c1NC(=O)c1cc(C2CC2)on1", "inhibition": "-9.69% (inactive)"}, {"molecule": "CCN1C[C@@H]2[C@@H]3C(=O)N(C)C(=O)[C@@H]3[C@](C)(C1=O)N2C(=O)c1ccccc1", "inhibition": "11.5% (inactive)"}, {"molecule": "COc1ccc(-c2ccc(CN3C(CC(C)C)C(=O)N(Cc4cn(CC5CCCCC5)nn4)CCS3(=O)=O)cc2)cc1", "note": "(stereo unspecified)", "inhibition": "24.8% (inactive)"}, {"molecule": "CN1CCN(c2ccc3c(c2)OC[C@H](Cc2ccccc2)NS3(=O)=O)CC1", "inhibition": "-3.51% (inactive)"}, {"molecule": "CCOc1ccc2c(c1)c(=O)c(S(=O)(=O)c1ccc(C)cc1)cn2CC", "inhibition": "-0.17% (inactive)"}, {"molecule": "CC(=O)c1cccc(NC(=O)C2CCN(C(=O)c3ccccc3Cl)CC2)c1", "inhibition": "-5.45% (inactive)"}, {"molecule": "O=C1CCCCC1Sc1ccc(Cl)cc1[N+](=O)[O-]", "note": "(stereo unspecified)", "inhibition": "5.84% (inactive)"}, {"molecule": "CC(=O)Nc1ccc(S(=O)(=O)N2CCC(C(=O)N[C@@H](Cc3ccccc3)C(=O)O)CC2)cc1", "inhibition": "-3.83% (inactive)"}, {"molecule": "Cc1cc(=O)c2ccc(NC(=O)c3ccccc3)cc2[nH]1", "inhibition": "-10.3% (inactive)"}, {"molecule": "Cc1cc(-c2nnc(SCC(=O)Nc3ccc(F)cc3)n2N)n[nH]1", "inhibition": "1.35% (inactive)"}, {"molecule": "O=C(OCC(=O)N1CCN(C(=O)c2ccco2)CC1)c1cccc(O)c1", "inhibition": "-18.9% (inactive)"}, {"molecule": "CC(C)CC(CO)N1CCN(C(=O)c2ccc(Cl)cc2Cl)CCC1=O", "note": "(stereo unspecified)", "inhibition": "10.3% (inactive)"}, {"molecule": "O=C(c1ccccc1)N1CCN(c2cc(-c3ccccc3)nc3cc(-c4cccc(Cl)c4)nn23)CC1", "inhibition": "50.7% (active)"}, {"molecule": "O=C(OCC(=O)N1CCCCCC1)c1ccc(Br)c(S(=O)(=O)N2CCOCC2)c1", "inhibition": "-3.85% (inactive)"}, {"molecule": "Cc1ccc(Cn2cc(C(=O)NN)c(=O)c3ccc(F)cc32)cc1", "inhibition": "-2.98% (inactive)"}, {"molecule": "Cc1ncoc1C(=O)N1CCCC(C(=O)c2ccc3c4c(cccc24)CC3)C1", "note": "(stereo unspecified)", "inhibition": "-10.9% (inactive)"}, {"molecule": "CN1OC[C@@H]2CN(S(=O)(=O)c3cccc4ccccc34)[C@H](c3ccc(N4CCCCC4)cc3)C[C@@H]21", "inhibition": "-7.73% (inactive)"}, {"molecule": "CCS(=O)(=O)N1Cc2ccccc2CC1C(=O)Nc1nc2ccc(F)cc2s1", "note": "(stereo unspecified)", "inhibition": "21.8% (inactive)"}, {"molecule": "COC(=O)[C@]12CCCCC=C1N(Cc1ccc(Cl)cc1Cl)C(=O)[C@H](CC(=O)NCc1cccc3ccccc13)C2", "inhibition": "5.94% (inactive)"}, {"molecule": "CCCCN1C(=O)c2ccc(C(=O)Nc3ccc(S(=O)(=O)N(C)C)cc3)cc2C1=O", "inhibition": "33.8% (inactive)"}, {"molecule": "O=C(c1ccc(Oc2ccc(Cl)cc2)c([N+](=O)[O-])c1)N1CCCC1", "inhibition": "-4.37% (inactive)"}, {"molecule": "Cc1cc(-c2n[nH]c(=S)n2-c2ccc(C)c(C)c2)no1", "inhibition": "4.62% (inactive)"}, {"molecule": "COc1ccc(C(C#N)Nc2ccccc2C)cc1", "note": "(stereo unspecified)", "inhibition": "-0.99% (inactive)"}, {"molecule": "CC(C)(C)OC(=O)C[C@@H]1C/C=C\\C[C@@H](CC(=O)NCCO)C(=O)N[C@H](Cc2c[nH]c3ccccc23)COC1=O", "inhibition": "-8.05% (inactive)"}, {"molecule": "CC(C)Cn1cc(-c2cncc3nccn23)cn1", "inhibition": "5.78% (inactive)"}, {"molecule": "COc1cccc(NC(=O)c2ccc3c(SCC(=O)O)c4c(nc3c2)CCCC4)c1", "inhibition": "-6.4% (inactive)"}, {"molecule": "Cc1ccsc1C(=O)OCC(=O)NCCc1ccccc1", "inhibition": "-22.4% (inactive)"}, {"molecule": "O=C(Nc1ccc2c(c1)OCCO2)C1CCCC1", "inhibition": "92.4% (active)"}, {"molecule": "O=C(Nc1ccccc1)Nc1nnc(COc2ccccc2F)s1", "inhibition": "-8.31% (inactive)"}, {"molecule": "CC(C)CCOc1ccc(C(=O)C[N+]2(C)CCOCC2)cc1", "inhibition": "-7.15% (inactive)"}, {"molecule": "CCOC(=O)c1c(C2CC2)csc1NC(=O)CSCc1c(C)noc1C", "inhibition": "-9.7% (inactive)"}, {"molecule": "Cc1cccc2sc(N(CCCN(C)C)C(=O)CCS(=O)(=O)c3ccccc3)nc12", "inhibition": "61.9% (active)"}, {"molecule": "COc1ccc(Br)c2c1C(=O)CC2", "inhibition": "22.5% (inactive)"}, {"molecule": "Cc1cccc2nc(CSc3nc4[nH]ncc4c(=O)n3-c3cccc(Cl)c3)cc(=O)n12", "inhibition": "68.9% (active)"}, {"molecule": "CCCCn1nnnc1C(c1ccccc1)N1CCN(c2ccccc2OC)CC1", "note": "(stereo unspecified)", "inhibition": "-11.6% (inactive)"}, {"molecule": "CCN(CCCNC(=O)CCn1c(=O)[nH]c2ccsc2c1=O)c1ccccc1", "inhibition": "-1.46% (inactive)"}, {"molecule": "O=c1c2c(nc3cc(-c4cccc(Cl)c4)[nH]n13)CCCC2", "inhibition": "75.5% (active)"}, {"molecule": "Cc1cc(C)n2c(NCc3ccccc3)c(CC(C)C)nc2n1", "inhibition": "-7.32% (inactive)"}, {"molecule": "Cc1ccccc1NC(=O)NC1(C(=O)N2CCCC2)CCCCC1", "inhibition": "-3.42% (inactive)"}, {"molecule": "O=C(CN1C(=O)c2ccccc2S1(=O)=O)N1CCc2ccccc21", "inhibition": "103% (active)"}, {"molecule": "O=c1c2c(nc3nc[nH]n13)CCC2", "inhibition": "1.33% (inactive)"}, {"molecule": "CC(C)C[C@@H](N)c1nnc(SCC(=O)c2ccc(Cl)cc2)o1", "inhibition": "58.5% (active)"}, {"molecule": "CC(C)=CCCC1(C)C=Cc2c(ccc3c2[nH]c2cc(O)c(C)cc23)O1", "note": "(stereo unspecified)", "inhibition": "67% (active)"}, {"molecule": "CC(NS(=O)(=O)c1ccc(Cl)cc1)C(=O)Nc1ccc2c(c1)OCCO2", "note": "(stereo unspecified)", "inhibition": "32.7% (inactive)"}, {"molecule": "C=CCc1cc(S(=O)(=O)c2ccc(O)c(CC=C)c2)ccc1O", "inhibition": "30.9% (inactive)"}, {"molecule": "Cc1cccc(OCC(=O)NCC(=O)N/N=C/c2ccc(N(C)C)cc2)c1", "inhibition": "-4.48% (inactive)"}, {"molecule": "COc1ccc(S(=O)(=O)N2CCCCC2)cc1NC(=O)COc1ccccc1", "inhibition": "22.4% (inactive)"}, {"molecule": "CC1(C)CC(=O)c2cnc3nc4ccccc4n3c2C1", "inhibition": "6.24% (inactive)"}, {"molecule": "Cn1c(N2CCOCC2)c(C=O)c2ccccc21", "inhibition": "-2.19% (inactive)"}, {"molecule": "Cc1cc(C)c(C#N)c(SCC(=O)N(CC(C)C)C2CCS(=O)(=O)C2)n1", "note": "(stereo unspecified)", "inhibition": "4.51% (inactive)"}, {"molecule": "CCCS(=O)(=O)NC(=O)C1(C)CCCN(C(=O)c2cccs2)C1", "note": "(stereo unspecified)", "inhibition": "-4% (inactive)"}, {"molecule": "CCCc1nc2scc(-c3ccc(C)cc3)c2c(=O)n1N", "inhibition": "17.3% (inactive)"}, {"molecule": "CCCc1cc(C(=O)Nc2ccc(Cl)cn2)cs1", "inhibition": "58.8% (active)"}, {"molecule": "COc1cccc(CNc2nc(NCc3cccs3)nc3ccsc23)c1", "inhibition": "-13.7% (inactive)"}, {"molecule": "CC(=O)Nc1cccc(C(=O)OCC(=O)c2ccc3c(c2)OCO3)c1", "inhibition": "81.9% (active)"}, {"molecule": "CC(=O)c1ccc(N2Cc3ccccc3C2)cc1", "inhibition": "50.8% (active)"}, {"molecule": "CC1(C(=O)NS(=O)(=O)c2ccc3ccccc3c2)CCN1C(=O)C1(c2ccc(Cl)cc2)CCC1", "note": "(stereo unspecified)", "inhibition": "17.7% (inactive)"}, {"molecule": "COC(=O)[C@]12CCCCC=C1N(Cc1ccccc1)C(=O)[C@H](CC(=O)NCc1ccc(C)o1)C2", "inhibition": "9.51% (inactive)"}, {"molecule": "COc1ccc(C)cc1NC(=O)NCCCCc1ccccc1", "inhibition": "-2.36% (inactive)"}, {"molecule": "COc1ccc(CCNC(=S)NC(=O)/C=C/c2ccc(C)cc2)cc1OC", "inhibition": "-15.4% (inactive)"}, {"molecule": "O=C(NNS(=O)(=O)c1ccccc1)c1cnn(-c2ccc(Cl)cc2)c1C(F)(F)F", "inhibition": "4.65% (inactive)"}, {"molecule": "N#CCSc1nc2c(c(=O)n1Cc1ccccc1)C1(CCCC1)Cc1ccccc1-2", "inhibition": "13.4% (inactive)"}, {"molecule": "CC1CCc2sc3nc(N4CCN(CCO)CC4)n4ncnc4c3c2C1", "note": "(stereo unspecified)", "inhibition": "-63.4% (inactive)"}, {"molecule": "CCN1CCN(C(=O)C2(NC(=O)Nc3cccc(F)c3)CCCCC2)CC1", "inhibition": "6.11% (inactive)"}, {"molecule": "Cc1ccc(C2=NN(C(=O)COc3ncnc4ccccc34)C(c3ccco3)C2)cc1", "note": "(stereo unspecified)", "inhibition": "-54.3% (inactive)"}, {"molecule": "O=C(Nc1cc(C(F)(F)F)ccc1Cl)c1cc2nc3c(c(C(F)(F)F)n2n1)CCCC3", "inhibition": "76.7% (active)"}, {"molecule": "CC[C@@H]1Cc2cc(O)ccc2C2=C1c1ccc(O)cc1C[C@H]2CC", "inhibition": "77% (active)"}, {"molecule": "N#CCC(=O)Nc1ccc(C(=O)OCC(=O)Nc2sc3c(c2C#N)CCCC3)cc1", "inhibition": "-31.7% (inactive)"}, {"molecule": "CC(C)C(=O)NC(NC(=S)NC1CCS(=O)(=O)C1)C(Cl)(Cl)Cl", "note": "(stereo unspecified)", "inhibition": "25.4% (inactive)"}, {"molecule": "Cc1ccc(C)c(Cn2nnc3c(=O)[nH]c(C(=O)Nc4ccc(F)cc4)nc32)c1", "inhibition": "-5.18% (inactive)"}, {"molecule": "CN1C(=O)c2ccc(NC(=O)C3CCCCC3)cc2C1=O", "inhibition": "-18.9% (inactive)"}, {"molecule": "N/C(=N\\OC(=O)c1ccc([N+](=O)[O-])cc1)c1ccccn1", "inhibition": "77.4% (active)"}, {"molecule": "COc1ccc(C(=O)NCC[N+](C)(C)C)cc1", "inhibition": "7.64% (inactive)"}, {"molecule": "COc1cccc(CN(C)CC2CCCN(CCc3ccc(Cl)cc3)C2)c1OC", "note": "(stereo unspecified)", "inhibition": "-2.09% (inactive)"}, {"molecule": "O=C(NCc1cccnc1)c1cc(C2CCCN(C(=O)C3CCCCC3)C2)on1", "note": "(stereo unspecified)", "inhibition": "-5.87% (inactive)"}, {"molecule": "Oc1c(CN2CCN(c3ccc(F)cc3)CC2)cc(Cl)c2cccnc12", "inhibition": "104% (active)"}, {"molecule": "CC(CO)NCC12CC3CC(CC(C3)C1)C2", "note": "(stereo unspecified)", "inhibition": "13.3% (inactive)"}, {"molecule": "COCc1nnc(NC(=O)c2ccc3c(c2)OCO3)s1", "inhibition": "14.7% (inactive)"}, {"molecule": "COc1ccc(/C=N/NC(=O)C(C)N(c2ccc(OC)cc2)S(C)(=O)=O)cc1", "note": "(stereo unspecified)", "inhibition": "6.28% (inactive)"}, {"molecule": "CSc1nc(-c2ccco2)nn1C(=O)c1ccccc1Cl", "inhibition": "51% (active)"}, {"molecule": "CCCCCC(=O)Nc1ccc(-c2cn3cccnc3n2)cc1", "inhibition": "-20.2% (inactive)"}, {"molecule": "CC(C)(C)c1nc2ccccc2c(=O)n1N1C(=O)c2ccccc2C1=O", "inhibition": "20.8% (inactive)"}, {"molecule": "O=c1cc(N2CCCCC2)c(-c2ccccc2)nn1Cc1cccc(F)c1", "inhibition": "-1.41% (inactive)"}, {"molecule": "CC(C)c1ccc2c(c1)c(SC(C)(C)C)c(CC(C)(C)C(=O)O)n2Cc1ccc(Cl)cc1", "inhibition": "79.3% (active)"}, {"molecule": "Cn1c(N)c(C(=O)COC(=O)c2ccccc2NCc2ccco2)c(=O)n(C)c1=O", "inhibition": "22.6% (inactive)"}, {"molecule": "CCCn1c(N)c(C(=O)CSc2nnc(Cc3cccs3)n2C2CC2)c(=O)[nH]c1=O", "inhibition": "-4.97% (inactive)"}, {"molecule": "Cc1ccc(-n2c(C)cc(C(=O)CN3C(=O)C(=O)N(C4CCCC4)C3=O)c2C)cc1", "inhibition": "40.7% (inactive)"}, {"molecule": "CC(=O)Nc1cccc(-c2cc(NC(C)=O)c3ncc(-c4ccccc4)n3c2)c1", "inhibition": "89.2% (active)"}, {"molecule": "COc1ccc(OC)c(C(=O)NC2CCCc3c2cnn3-c2cc(C)cc(C)c2)c1", "note": "(stereo unspecified)", "inhibition": "-50.2% (inactive)"}, {"molecule": "O=C1NC[C@H](CCCCN2C[C@H](Cc3ccc(O)cc3)N(CCc3ccccc3)C(=O)C2=O)N(CCc2ccccc2)C1=O", "inhibition": "13.5% (inactive)"}, {"molecule": "Cc1ccc(CS(=O)(=O)c2ncc(Cl)c(C(=O)Nc3nnc(C)s3)n2)cc1", "inhibition": "96.5% (active)"}, {"molecule": "CCOc1ncccc1C(=O)Nc1ccc(S(=O)(=O)Nc2nc(C)cc(C)n2)cc1", "inhibition": "-19.9% (inactive)"}]}]}
